Data reported in PubChem BioAssay (NCATS).
Inconclusive results are not listed. Where a call stands in place of a potency, no number is given. A number with no mark means an inactive call. Activity calls are given as the source filed them. Calls come from the whole dose curve; as a rule, active = well fitted curve in the direction sought with a large enough effect; inconclusive = small, poorly fitted or top-dose-only effect, or another doubt; inactive = no such curve, though single readings can be large; an effect the other way counts as inactive or inconclusive.

Legend:
KB-3-1 = test: Cytotoxic Profiling of Annotated Libraries Using Quantitative High-Throughput Screening (AID 1296008); conditions: Five cell lines viability, CellTiter-Glo ATP luminescence, 48-72 h; max response: stronger effect = lower value; note: nearly all actives have a fitted effect of over 60% in size
Outline: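 Compounds were pin-transferred onto cells and incubated 48 or 72 hr at 37 degree Celsius, 95% humidity. CellTiter-Glo was added, plates sat 10 min at room temperature, then ATP-coupled luminescence was imaged as the viability read-out.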

C33A = test: Primary qHTS to identify gynecologic anti-cancer compounds using libraries of approved drugs and bioactive compounds (AID 1345084); conditions: Gynecologic cancer cell panel viability, ATPlite luminescence, 48 h; series mostly up to 57.5 µM; note: nearly all actives have a fitted effect of over 55% in size; note: potency is the fitted concentration of half-maximal effect
Outline: (§1)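 Luminescence from the ATPlite ATP-monitoring reagent indicates viable cell number; lower signal means cytotoxicity. Cells received compound 16 h after seeding and were exposed for 48 h across five concentrations.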

CAOV3 = test: as above; conditions: Gynecologic cancer cell panel viability, ATPlite luminescence, 48 h; series mostly up to 57.5 µM
Outline: as §1

CASKI = test: as above; conditions: Gynecologic cancer cell panel viability, ATPlite luminescence, 48 h; series mostly up to 57.5 µM
Outline: as §1

Es-2 = test: as above; conditions: Gynecologic cancer cell panel viability, ATPlite luminescence, 48 h; series mostly up to 57.5 µM
Outline: as §1

HeLa = test: as above; conditions: Gynecologic cancer cell panel viability, ATPlite luminescence, 48 h; series mostly up to 57.5 µM
Outline: as §1

Hek293T = test: as above; conditions: Gynecologic cancer cell panel viability, ATPlite luminescence, 48 h, control line for the selectivity index; series mostly up to 57.5 µM
Outline: as §1

MCC-13 = test: qHTS assay to identify novel small-molecules to repurpose for Merkel cell carcinoma treatment (AID 1296009); conditions: MCC and control cell lines, CellTiter-Glo viability, 72 h; series mostly up to 46 µM; note: nearly all actives have a fitted effect of over 60% in size
Outline: (§2)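 Viability readout: ATP luminescence (CellTiter-Glo) after 72 hr drug exposure at 37 degree celsius. Dose-response format was 8 points for NPC and 11 points for MIPE; data normalized to in-plate controls.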

MCC-26 = test: as above; conditions: MCC and control cell lines, CellTiter-Glo viability, 72 h; series mostly up to 46 µM
Outline: as §2

MKL-1 = test: as above; conditions: MCC and control cell lines, CellTiter-Glo viability, 72 h; series mostly up to 46 µM
Outline: as §2

MKL-2 = test: as above; conditions: MCC and control cell lines, CellTiter-Glo viability, 72 h; series mostly up to 46 µM
Outline: as §2

UISO = test: as above; conditions: MCC and control cell lines, CellTiter-Glo viability, 72 h; series mostly up to 46 µM
Outline: as §2

WaGa = test: as above; conditions: MCC and control cell lines, CellTiter-Glo viability, 72 h; series mostly up to 46 µM
Outline: as §2

Q: For O=C(O)/C=C/C(=O)Nc1ccc(S(=O)(=O)Nc2nccs2)cc1, which max response (KB-3-1) is on record?
A: -6.18%

Q: How did the max response (KB-3-1) turn out when C/C=C/C=C/C(=O)O was run?
A: 5.4%

Q: How did the max response (KB-3-1) turn out when c1ccc(-n2cnnn2)cc1 was run?
A: 0.0496%

Q: Which max response (KB-3-1) does the source give for CC1=C[C@H](O)CC(C)(C)[C@H]1/C=C/C(C)=C/C=C/C(C)=C/C=C/C=C(C)/C=C/C=C(C)/C=C/C1=C(C)C[C@@H](O)CC1(C)C here?
A: -11%

Q: Which Potency (C33A) does the source give for C[C@H]1O[C@@H](O[C@H]2[C@@H](O)C[C@H](O[C@H]3[C@@H](O)C[C@H](O[C@H]4CC[C@@]5(C)[C@H](CC[C@@H]6[C@@H]5C[C@@H](O)[C@]5(C)[C@@H](C7=CC(=O)OC7)CC[C@]65O)C4)O[C@@H]3C)O[C@@H]2C)C[C@H](O)[C@@H]1O here?
A: 0.0794 µM (active)

Q: And the Potency (CAOV3)?
A: 0.282 µM (active)

Q: And the Potency (CASKI)?
A: 0.447 µM (active)

Q: And the Potency (Es-2)?
A: 0.316 µM (active)

Q: What about the Potency (HeLa) of the same compound?
A: 0.282 µM (active)

Q: And the Potency (Hek293T)?
A: 0.316 µM (active)

Q: How did the max response (KB-3-1) turn out when CCOc1cc(-c2nccc3cc(OC)c(OC)cc23)cc(OCC)c1OCC was run?
A: -26.3%

Q: What does the source list for COc1ccc(C[C@H](C)NC[C@@H](O)c2ccc(O)c(NC=O)c2)cc1?
A: max response (KB-3-1): 5.8%; Potency (C33A): inactive; Potency (CAOV3): inactive; Potency (CASKI): inactive; Potency (HeLa): inactive

Q: C[C@]12CC[C@@H]3c4ccc(O)cc4CC[C@H]3[C@@H]1CC[C@@H]2OP(=O)(O)O was tested. Which max response (KB-3-1) did it give?
A: -26.5%

Q: For CN(Cc1ccccc1)Cc1ccccc1, which max response (KB-3-1) is on record?
A: 19.7%

Q: With O=C(O)C1=C(CSc2nnnn2CS(=O)(=O)O)CS[C@@H]2[C@H](NC(=O)[C@H](O)c3ccccc3)C(=O)N12 as the compound, how does the max response (KB-3-1) read?
A: 3.59%

Q: For O=C(O)CCC(=O)c1ccc(-c2ccccc2)cc1, which outcome (MCC-13) is on record?
A: inactive

Q: What about the outcome (MCC-26) of the same compound?
A: inactive

Q: And the outcome (MKL-1)?
A: inactive

Q: What about the outcome (MKL-2) of the same compound?
A: inactive

Q: And the outcome (UISO)?
A: inactive

Q: And the outcome (WaGa)?
A: inactive

Q: What about the Potency (C33A) of the same compound?
A: inactive

Q: And the Potency (CAOV3)?
A: inactive

Q: What about the Potency (CASKI) of the same compound?
A: inactive

Q: What about the Potency (Es-2) of the same compound?
A: inactive

Q: What about the Potency (HeLa) of the same compound?
A: inactive

Q: And the Potency (Hek293T)?
A: inactive
